Our source for the inhibition values is ChEMBL document CHEMBL1961873, “Compounds: GSK PKIS; Assays: Nanosyn kinase panel” (2012).

Each structure is given as a SMILES string.

Chain of Calcium/calmodulin-dependent protein kinase type II subunit delta (Homo sapiens) (Q13557 whole entry): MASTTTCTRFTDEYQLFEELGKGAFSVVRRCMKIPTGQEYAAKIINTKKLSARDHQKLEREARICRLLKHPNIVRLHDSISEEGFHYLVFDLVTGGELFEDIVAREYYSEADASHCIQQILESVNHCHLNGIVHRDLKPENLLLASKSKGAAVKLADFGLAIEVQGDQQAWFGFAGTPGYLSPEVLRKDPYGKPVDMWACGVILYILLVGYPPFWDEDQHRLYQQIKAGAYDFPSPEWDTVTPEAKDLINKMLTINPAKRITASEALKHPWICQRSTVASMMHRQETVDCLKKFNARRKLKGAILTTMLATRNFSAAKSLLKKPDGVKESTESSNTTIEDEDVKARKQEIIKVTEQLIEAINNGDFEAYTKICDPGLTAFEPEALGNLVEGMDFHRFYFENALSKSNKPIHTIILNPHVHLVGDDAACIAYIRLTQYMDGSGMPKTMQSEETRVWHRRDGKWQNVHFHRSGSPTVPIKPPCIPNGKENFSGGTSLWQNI

The first assay deals with Calcium/calmodulin-dependent protein kinase type II subunit alpha (Homo sapiens) (UniProt Q9UQM7). The settings on record: at 1 µM.
Chain of Calcium/calmodulin-dependent protein kinase type II subunit alpha (Homo sapiens) (Q9UQM7 whole entry): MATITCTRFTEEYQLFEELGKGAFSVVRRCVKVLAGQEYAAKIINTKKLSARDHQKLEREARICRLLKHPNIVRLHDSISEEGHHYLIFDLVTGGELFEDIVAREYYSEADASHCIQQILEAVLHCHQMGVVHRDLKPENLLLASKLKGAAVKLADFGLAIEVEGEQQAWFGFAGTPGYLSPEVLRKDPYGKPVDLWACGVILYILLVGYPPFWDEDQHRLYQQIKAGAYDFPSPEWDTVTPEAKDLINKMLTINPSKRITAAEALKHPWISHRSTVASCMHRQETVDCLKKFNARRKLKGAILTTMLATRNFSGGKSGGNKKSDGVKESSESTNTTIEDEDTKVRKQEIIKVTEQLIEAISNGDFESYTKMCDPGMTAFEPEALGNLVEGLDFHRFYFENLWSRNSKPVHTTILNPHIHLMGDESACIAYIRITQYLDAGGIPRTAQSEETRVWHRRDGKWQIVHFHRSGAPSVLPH
`CCn1c(-c2nonc2N)nc2c(C#CCN)ncc(OCCCN)c21`: the inhibition was -1.33%.
Same read-out and setting: next, `NS(=O)(=O)c1ccc(N/C=C2\C(=O)Nc3ccc4ncsc4c32)cc1`: 3.49%.
The same measure, in the same setting: then `COc1cc(C=NNc2ncnc3c2cnn3Cc2ccccc2)ccc1O`, with -4.25%; and `Fc1ccc(-c2ncn(C3CCNCC3)c2-c2ccnc(Oc3ccccc3)n2)cc1`, with -2.16%.
Turning to `COc1cc2c(cc1Nc1nc(Nc3ccsc3C(N)=O)c3cc[nH]c3n1)N(C(=O)CN(C)C)CCC2`, the inhibition is -4.91%.
Same read-out and setting: next, `COc1cccc(-n2ncc3c(N/N=C/c4ccncc4)ncnc32)c1`: 6.87%.
Still for that read-out and setting: then `CCn1c(-c2nonc2N)nc2c(C#CC(C)(C)O)nc(O[C@@H](CN)c3ccccc3)cc21`, with 1.68%; and `NC(=O)c1sc(-n2cnc3cc(C(F)(F)F)ccc32)cc1OCc1ccccc1Br`, with -0.17%; and `NS(=O)(=O)c1ccc(-c2ccc3c(NC(=O)C4CC4)n[nH]c3c2)cc1`, with 3.21%.
Same read-out and setting: next, `Nc1nonc1-c1nc2cnccc2n1C1CCCCC1`: 0.68%.
In the case of `Cc1cc(-c2ccco2)cc(C)c1/C=C/c1cncc(-c2nn[nH]n2)c1`, the inhibition was -0.97%.
As for `CCn1c(-c2nonc2N)nc2c(C#CC(C)(C)O)ncc(OC[C@@H]3CCCN3)c21`, the inhibition was -2.05%.
Same read-out and setting: next, `COc1cccc(COc2cc(-n3cnc4ccccc43)sc2C(N)=O)c1`: -0.42%.
In the case of `CCn1c(-c2nonc2N)nc2c(C#CC(C)(C)O)ncc(OCC3CCNCC3)c21`, the inhibition amounted to 2.25%.

A further assay has as its target Calcium/calmodulin-dependent protein kinase type II subunit delta (Homo sapiens) (UniProt Q13557). Conditions: at 0.1 µM.
On to `CCn1c(-c2nonc2N)nc2c(C#CCN)ncc(OCCCN)c21`, for which the inhibition is -4.81%.
The same measure, in the same setting: then `NS(=O)(=O)c1ccc(N/C=C2\C(=O)Nc3ccc4ncsc4c32)cc1`, with 4.43%; and `COc1cc(C=NNc2ncnc3c2cnn3Cc2ccccc2)ccc1O`, with -4.62%.
On the same count and under the same terms, then `Fc1ccc(-c2ncn(C3CCNCC3)c2-c2ccnc(Oc3ccccc3)n2)cc1`, with 1.37%; and `COc1cc2c(cc1Nc1nc(Nc3ccsc3C(N)=O)c3cc[nH]c3n1)N(C(=O)CN(C)C)CCC2`, with 3.02%; and `COc1cccc(-n2ncc3c(N/N=C/c4ccncc4)ncnc32)c1`, with 4.21%.
Same read-out and setting: next, `CCn1c(-c2nonc2N)nc2c(C#CC(C)(C)O)nc(O[C@@H](CN)c3ccccc3)cc21`: -0.76%.
Take `NC(=O)c1sc(-n2cnc3cc(C(F)(F)F)ccc32)cc1OCc1ccccc1Br`: the inhibition worked out at 2.18%.
Still for that read-out and setting: next, `NS(=O)(=O)c1ccc(-c2ccc3c(NC(=O)C4CC4)n[nH]c3c2)cc1`: 2.57%.
On the same count and under the same terms, next, `Nc1nonc1-c1nc2cnccc2n1C1CCCCC1`: -1.42%; `Cc1cc(-c2ccco2)cc(C)c1/C=C/c1cncc(-c2nn[nH]n2)c1`: -0.09%; `CCn1c(-c2nonc2N)nc2c(C#CC(C)(C)O)ncc(OC[C@@H]3CCCN3)c21`: 0.64%.
Regarding `COc1cccc(COc2cc(-n3cnc4ccccc43)sc2C(N)=O)c1`, the inhibition turned out to be 0.07%.
For `CCn1c(-c2nonc2N)nc2c(C#CC(C)(C)O)ncc(OCC3CCNCC3)c21`, the inhibition was found to be 2.49%.

Another assay has the same target. Conditions: at 1 µM.
As for `CCn1c(-c2nonc2N)nc2c(C#CCN)ncc(OCCCN)c21`, the inhibition was -4.58%.
With `NS(=O)(=O)c1ccc(N/C=C2\C(=O)Nc3ccc4ncsc4c32)cc1`, the inhibition came out at 16.3%.
On the same count and under the same terms, then `COc1cc(C=NNc2ncnc3c2cnn3Cc2ccccc2)ccc1O`, with -0.47%; and `Fc1ccc(-c2ncn(C3CCNCC3)c2-c2ccnc(Oc3ccccc3)n2)cc1`, with 2.5%.
`COc1cc2c(cc1Nc1nc(Nc3ccsc3C(N)=O)c3cc[nH]c3n1)N(C(=O)CN(C)C)CCC2`: the inhibition was 13%.
The same measure, in the same setting: next, `COc1cccc(-n2ncc3c(N/N=C/c4ccncc4)ncnc32)c1`: 12.8%; `CCn1c(-c2nonc2N)nc2c(C#CC(C)(C)O)nc(O[C@@H](CN)c3ccccc3)cc21`: 14.3%; `NC(=O)c1sc(-n2cnc3cc(C(F)(F)F)ccc32)cc1OCc1ccccc1Br`: 1.35%.
Still for that read-out and setting: next, `NS(=O)(=O)c1ccc(-c2ccc3c(NC(=O)C4CC4)n[nH]c3c2)cc1`: 3.65%; `Nc1nonc1-c1nc2cnccc2n1C1CCCCC1`: 4.05%.
Still for that read-out and setting: then `Cc1cc(-c2ccco2)cc(C)c1/C=C/c1cncc(-c2nn[nH]n2)c1`, with 0.35%.
For the compound `CCn1c(-c2nonc2N)nc2c(C#CC(C)(C)O)ncc(OC[C@@H]3CCCN3)c21`, the inhibition turned out to be 0.35%.
On the same count and under the same terms, next, `COc1cccc(COc2cc(-n3cnc4ccccc43)sc2C(N)=O)c1`: -0.84%.
Still for that read-out and setting: next, `CCn1c(-c2nonc2N)nc2c(C#CC(C)(C)O)ncc(OCC3CCNCC3)c21`: 4.75%.

A further assay concerns the target T1, Calcium/calmodulin-dependent protein kinase type IV (Homo sapiens) (UniProt Q16566).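 Further: each value is a mean inhibition of CAMK4, part of the GSK PKIS kinase screening panel.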
T1 sequence (whole entry): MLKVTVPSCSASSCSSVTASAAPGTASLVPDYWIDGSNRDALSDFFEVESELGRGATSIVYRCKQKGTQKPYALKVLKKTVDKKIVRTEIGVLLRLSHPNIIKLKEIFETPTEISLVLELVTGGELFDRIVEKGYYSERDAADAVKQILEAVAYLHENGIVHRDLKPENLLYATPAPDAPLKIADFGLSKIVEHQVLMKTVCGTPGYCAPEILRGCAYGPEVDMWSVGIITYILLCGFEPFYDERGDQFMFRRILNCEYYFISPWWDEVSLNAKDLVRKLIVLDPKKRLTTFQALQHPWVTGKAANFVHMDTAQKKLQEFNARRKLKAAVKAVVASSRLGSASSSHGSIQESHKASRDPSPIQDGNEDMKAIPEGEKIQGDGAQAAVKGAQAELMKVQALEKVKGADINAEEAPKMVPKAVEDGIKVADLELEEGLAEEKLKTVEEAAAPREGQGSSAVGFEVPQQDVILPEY
Conditions: at 0.1 µM.
For `CCn1c(-c2nonc2N)nc2c(C#CCN)ncc(OCCCN)c21`, the inhibition is -6%.
The same measure, in the same setting: next, `NS(=O)(=O)c1ccc(N/C=C2\C(=O)Nc3ccc4ncsc4c32)cc1`: -1.62%; `COc1cc(C=NNc2ncnc3c2cnn3Cc2ccccc2)ccc1O`: -2.48%.
As for `Fc1ccc(-c2ncn(C3CCNCC3)c2-c2ccnc(Oc3ccccc3)n2)cc1`, the inhibition was -1.82%.
For `COc1cc2c(cc1Nc1nc(Nc3ccsc3C(N)=O)c3cc[nH]c3n1)N(C(=O)CN(C)C)CCC2`, the inhibition was found to be 2.85%.
Same read-out and setting: next, `COc1cccc(-n2ncc3c(N/N=C/c4ccncc4)ncnc32)c1`: -0.17%; `CCn1c(-c2nonc2N)nc2c(C#CC(C)(C)O)nc(O[C@@H](CN)c3ccccc3)cc21`: -0.23%; `NC(=O)c1sc(-n2cnc3cc(C(F)(F)F)ccc32)cc1OCc1ccccc1Br`: 2.89%.
Still for that read-out and setting: then `NS(=O)(=O)c1ccc(-c2ccc3c(NC(=O)C4CC4)n[nH]c3c2)cc1`, with 0.18%; and `Nc1nonc1-c1nc2cnccc2n1C1CCCCC1`, with 1.07%; and `Cc1cc(-c2ccco2)cc(C)c1/C=C/c1cncc(-c2nn[nH]n2)c1`, with 1.45%.
The same measure, in the same setting: then `CCn1c(-c2nonc2N)nc2c(C#CC(C)(C)O)ncc(OC[C@@H]3CCCN3)c21`, with 0.16%; and `COc1cccc(COc2cc(-n3cnc4ccccc43)sc2C(N)=O)c1`, with 2.92%; and `CCn1c(-c2nonc2N)nc2c(C#CC(C)(C)O)ncc(OCC3CCNCC3)c21`, with -2.07%.

The inhibition is the relative decrease from the control value, in per cent.
